# PI4K2A block – qHTS for small molecular inhibitors of PI4K2A; Phosphatidylinositol 4-kinase type 2-alpha (Homo sapiens), Q9BTU6; purified PI4K2A, ADP-Glo luminescence, 1 h; hits give low values; activity change, negative = inhibition, % at 76.9 µM; actives 0.13% (n = 420,000); AID 1346378, 2018; in the data active = activity change below about -50%; inconclusive = mostly about -30% to -49%
# Target sequence (Q9BTU6 whole entry, looked up): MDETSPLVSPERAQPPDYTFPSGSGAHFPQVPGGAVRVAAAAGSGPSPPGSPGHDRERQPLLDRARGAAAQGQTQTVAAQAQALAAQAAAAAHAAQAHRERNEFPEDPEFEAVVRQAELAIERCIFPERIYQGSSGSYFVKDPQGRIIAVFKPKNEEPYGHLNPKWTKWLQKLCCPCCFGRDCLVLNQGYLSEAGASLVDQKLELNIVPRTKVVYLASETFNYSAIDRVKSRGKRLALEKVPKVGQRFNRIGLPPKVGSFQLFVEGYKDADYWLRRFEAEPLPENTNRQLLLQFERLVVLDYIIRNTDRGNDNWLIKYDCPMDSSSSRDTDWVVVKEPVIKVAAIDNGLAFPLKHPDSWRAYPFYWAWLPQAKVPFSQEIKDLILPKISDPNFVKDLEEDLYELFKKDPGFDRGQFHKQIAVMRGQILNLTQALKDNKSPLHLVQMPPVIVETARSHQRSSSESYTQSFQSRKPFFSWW
#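 ADP-Glo luminescence measured ADP generated by PI4K2A enzyme (4 ug/mL before mixing) with 1.2 mM PI substrate (pre-mix) and 300 microM ATP (pre-mix). Tris pH7.5 buffer with MgCl2, Triton X-100; 1 h reaction at ambient temperature.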
# Nrf2 inh – Nrf2 qHTS screen for inhibitors; AID 504444, 2011; Potency, µM (series often up to 46 µM), actives largely listed as inhibitors; actives 2.1% (n = 360,000); A549 ARE-Fluc reporter, luciferase luminescence, 18-24 h; also: nearly all actives have a fitted effect of over 60% in size
#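 Nrf2 function is reported as luminescence of an ARE-controlled luciferase in A549 cells. Compounds were tested at several concentrations, and a CellTiter-Fluor read on the same wells flagged cytotoxicity.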
# KB-3-1 tox – qHTS assay for MDR1-selective chemotherapeutics: Primary screen using the parental adenocarcinoma cell KB-3-1 | actives 1.4% (n = 400,000) | Potency, µM (titrated, usually from 46.1 µM), usual class: cytotoxic | KB-3-1 viability, CellTiter-Glo ATP luminescence, 72 h | AID 1347075, 2019; also: nearly all actives have a fitted effect of over 60% in size
#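 KB-3-1 parental drug-naive adenocarcinoma cells in DMEM/10% FBS, incubated 72 h at 37 C with pin-transferred compounds across a concentration series. Viability by CellTiter-Glo luminescence; concentration-response curves fitted after normalization.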
# KB-V1 cytotox – qHTS assay for MDR1-selective chemotherapeutics: Primary screen using the drug-selected MDR subline cells KB-V1. Potency, µM (titrated, usually from 46.1 µM), actives largely listed as cytotoxic. actives 3.4% (n = 400,000). KB-V1 MDR cells viability, CellTiter-Glo, 72 h. AID 1347076, 2019; also: nearly all actives have a fitted effect of over 60% in size
#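 Cytotoxicity via CellTiter-Glo luminescence after 72 h compound exposure at 37 degrees C. Cells: drug-selected KB-V1 line, DMEM phenol-red free plus 10% FBS. Compounds tested at multiple concentrations; normalized data fitted to concentration-effect curves.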
# A549 tox – Nrf2 qHTS screen for inhibitors: counterscreen for cytotoxicity | A549 ARE-Fluc cells, CellTiter-Fluor viability, 18-24 h | Potency, µM (series often up to 46 µM), most hits filed as inhibitors | actives 0.16% (n = 390,000) | AID 504648, 2011
#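 Cytotoxicity counterscreen: CellTiter-Fluor fluorescence was measured in A549 ARE_Fluc cells after 18-24 h of compound exposure in a concentration series. The subsequent BugLite luminescent read reports ARE-luciferase activity.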
# Giardia killer – Small Molecules that selectively kill Giardia lamblia: qHTS. activity change, % at 7.66 µM, hits read low. AID 540267, 2011. actives 0.15% (n = 340,000). Giardia lamblia trophozoite viability; in the data active = activity change below about -80%; inconclusive = between about -30% and that limit;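 also: parasites exposed to compound for two days anaerobically before the ATP read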
#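 Viability, read as ATP luminescence: trophozoites at 100 cells/well, compound added, 48 hrs anaerobic at 37 deg C, then 15-30 min room-temperature development before reading.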
# A number is an active result; n = inactive; u = inconclusive; x = no result shown. An excerpt weighted towards active compounds, which were near 5.7% of everything screened. Unless noted, calls follow the shape of the dose curve; as a rule, active = well fitted curve in the direction sought with a large enough effect; inconclusive = small, poorly fitted or top-dose-only effect, or another doubt; inactive = no such curve, though single readings can be large; an effect the other way counts as inactive or inconclusive.
SMILES,PI4K2A block,Nrf2 inh,KB-3-1 tox,KB-V1 cytotox,A549 tox,Giardia killer
O=C1c2cccc3cccc(c23)C(=O)N1CCN1CCN(C(=S)Nc2ccccc2)CC1,n,u,n,18.4µM,n,n
O=c1[nH]c2cc(Cl)ccc2n1C1CCNCC1,n,x,x,x,x,x
CC(=O)O[C@H]1[C@H]2O[C@]23[C@@H]2CC[C@]4(O)C[C@@H](O)CC[C@]4(C)C2CC[C@]3(C)[C@H]1c1ccc(=O)oc1 (stereo not given in full),n,0.058µM,u,n,u,n
C[N+]1(CCF)[C@@H]2CC[C@H]1CC(OC(=O)C(O)(c1ccccc1)c1ccccc1)C2 (stereo not given in full),n,x,x,x,x,x
CCOc1ccc2nc(N3CCC(C(=O)Nc4ccc(Br)cc4F)CC3)sc2c1,n,u,x,x,n,n
CCOP(=O)(OCC)C(NC(=O)Nc1ccc(C)c(Cl)c1)c1ccccc1 (stereo not given),n,u,n,u,n,n
CN1CCN(c2ccc([N+](=O)[O-])c3no[n+]([O-])c23)CC1,u,u,u,u,23µM,n
COC[C@@H](NC(C)=O)C(=O)NCc1ccccc1,n,x,x,x,x,x
O=C(COc1ccccc1)N1CCN(CCN2C(=O)c3cccc4cccc(c34)C2=O)CC1,n,u,n,u,n,n
O=Cc1cn(Cc2ccc(Br)cc2)c2ccccc12,n,n,10µM,u,n,n
CN1/C(=C\C=C2C(=O)NC(=O)NC2=O)C(C)(C)c2ccccc21,n,n,5.17µM,u,n,n
CNc1ccc2nc3ccccc3[n+](C)c2c1,u,6.5µM,n,u,7.3µM,n
Cc1sc2ncnc(N3CCN(S(=O)(=O)c4ccc(Br)cc4)CC3)c2c1C,n,11.6µM,u,u,n,n
S=P(c1ccccc1)(c1ccccc1)c1c[nH]c2ccccc12,x,n,x,x,n,x
O=C(O)CC1OCC=C2CN3CCC45C6=CC(=O)C(=O)C([N+](=O)[O-])=C6NC4C1C2CC35 (stereo not given),-61,u,n,n,u,n
CCN(CC)c1ccc(NC(=O)c2cccc(C)c2)cc1S(=O)(=O)Nc1ccccc1OC,n,u,n,u,n,n
CC(C)c1oc(=O)cc2c1[C@@H](O)[C@H]1OC(=O)[C@@]3(C)CC[C@@H](O)[C@@]2(C)C13 (stereo not given in full),n,18.4µM,7.31µM,n,u,n
CN1CCN(CCOC2c3ccccc3CSc3ccc(Cl)cc32)CC1 (stereo not given),n,n,u,u,n,n
CC[N+]12CCC(CC1)C(=C(c1ccccc1)c1ccccc1)C2,u,n,14.6µM,n,n,n
Cc1ccc(C)c(N2CCN(c3ncnc4onc(C)c34)CC2)c1,n,13µM,u,u,n,x
C=C(C)[C@H]1Cc2c(ccc3c2O[C@@H]2COc4cc(OC)c(OC)cc4[C@@H]2C3=O)O1,n,x,x,x,x,x
CCn1cc2nc(SCc3cccc(C(F)(F)F)c3)n(Cc3ccc(OC)cc3)c(=O)c2n1,n,23.1µM,n,18.4µM,n,x
Clc1ccc2c(c1)C(OC1CN3CCC1CC3)c1ccccc1CS2 (stereo not given),n,n,u,16.4µM,n,n
NCc1cccnc1,n,x,x,x,x,x
CCn1cc2nc(SCc3c(F)cccc3Cl)n(CCc3ccccc3)c(=O)c2n1,n,u,n,n,n,x
SMILES,PI4K2A block,Nrf2 inh,KB-3-1 tox,KB-V1 cytotox,A549 tox,Giardia killer
O=C1CC(=O)N(c2ccccc2)C(=O)N1c1ccccc1,n,n,0.29µM,n,n,n
CCN(CC)C(=O)N[C@@H]1C=C2c3cccc4[nH]cc(c34)C[C@@H]2N(C)C1,n,x,x,x,x,x
Nc1ccc2c3c(cccc13)-c1ccccc1-2,n,n,n,n,u,n
N#Cc1c(Br)n(C2OC(CO)C(O)C2O)c2ncnc(N)c12 (stereo not given),u,n,u,u,u,n
CC(=O)O[C@H]1C(=O)[C@@]2(C)C([C@H](OC(=O)c3ccccc3)[C@]3(O)C[C@H](O)C(C)=C1C3(C)C)[C@]1(OC(C)=O)CO[C@@H]1C[C@H]2O (stereo not given in full),n,n,u,u,n,n
CC(=O)O[C@@]12CO[C@@H]1C[C@H](O)[C@@]1(C)C(=O)[C@H](O)C3=C(C)[C@@H](OC(=O)[C@H](O)[C@@H](NC(=O)c4ccccc4)c4ccccc4)C[C@@](O)([C@@H](OC(=O)c4ccccc4)C12)C3(C)C (stereo not given in full),n,u,0.0073µM,8.2µM,n,n
O=[N+]([O-])c1ccc(-c2ccccc2)c([As](=O)(O)O)c1,n,n,n,n,n,-82
COC(=O)C1C(=O)C=C(Nc2ccc(F)cc2F)CC1c1ccccc1 (stereo not given),n,u,n,n,n,n
C[n+]1c2ccccc2nc2ccc(NCCO)cc21,u,u,u,u,16µM,n
CCS(=O)(=O)N1CCCC(C(=O)N2CCC3(CC2)OCCO3)C1 (stereo not given),n,n,n,n,n,n
COc1cccc(OC)c1-c1nn2c(-c3n[nH]c4c3CCC4)nnc2s1,x,u,u,u,n,n
CC(=O)O[C@H]1C(=O)[C@@]2(C)C([C@H](OC(=O)c3ccccc3)[C@]3(O)C[C@H](OC(=O)[C@H](O)[C@@H](NC(=O)Cc4ccccc4)c4ccccc4)C(C)=C1C3(C)C)[C@]1(OC(C)=O)CO[C@@H]1C[C@@H]2O (stereo not given in full),n,n,0.0073µM,u,u,n
CC(C)CC(NC(=O)C1CCCCC1)C(=O)N1CCC2(CC1)OCCO2 (stereo not given),n,n,n,10µM,n,n
C[C@]12CC[C@H]3C(CCC4(O)CC(O)CC[C@]34C=O)C1=CC[C@H]2c1ccc(=O)oc1 (stereo not given in full),n,u,23µM,n,n,n
CCN(CC)Cc1nccn1-c1ccc([N+](=O)[O-])cc1C(=O)c1ccccc1Cl,n,x,x,x,x,x
O=C1NC(=O)C(=Cc2cn(CCOc3ccc4c(c3)OCO4)c3ccccc23)C(=O)N1,n,x,21µM,u,n,n
COc1cccc(CN2CCC(n3nccc3NC(=O)CCOc3ccccc3)CC2)c1O,n,u,x,x,n,n
